Experimental data published in PubChem BioAssay AID2561 (National Center for Advancing Translational Sciences (NCATS), 2010).
Inconclusive results are not listed. Calls of active or inactive are those of the source. Calls come from the whole dose curve; as a rule, active = well fitted inhibition curve with a large enough effect; inconclusive = small, poorly fitted or top-dose-only effect, or effect the other way; inactive = flat fitted curve, though single readings scatter.

The compounds below were run against Pyruvate kinase (Leishmania mexicana) (UniProt Q27686) (assay: Confirmation Assay for Inhibitors of Leishmania Mexicana Pyruvate Kinase (LmPK): for Probe SAR). Details: purified LmPK, ATP generation, Kinase-Glo luminescence; series mostly up to 57.5 µM; activity change, negative = inhibition: at the top concentration.
Summary of the method: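 Purified L. mexicana pyruvate kinase (0.1 nM) with 0.5 mM PEP and 0.1 mM ADP in pH 7.2 imidazole buffer, 1 h at RT. ATP formed measured by Kinase-Glo luminescence; normalized to uninhibited and no-enzyme wells.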
Potency is the fitted concentration of half-maximal effect.
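Throughout, for activity change, negative = inhibition: plate controls were uninhibited enzyme for no effect and no enzyme wells for full effect.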

Sequence of Pyruvate kinase (Leishmania mexicana) (Q27686 whole entry, looked up): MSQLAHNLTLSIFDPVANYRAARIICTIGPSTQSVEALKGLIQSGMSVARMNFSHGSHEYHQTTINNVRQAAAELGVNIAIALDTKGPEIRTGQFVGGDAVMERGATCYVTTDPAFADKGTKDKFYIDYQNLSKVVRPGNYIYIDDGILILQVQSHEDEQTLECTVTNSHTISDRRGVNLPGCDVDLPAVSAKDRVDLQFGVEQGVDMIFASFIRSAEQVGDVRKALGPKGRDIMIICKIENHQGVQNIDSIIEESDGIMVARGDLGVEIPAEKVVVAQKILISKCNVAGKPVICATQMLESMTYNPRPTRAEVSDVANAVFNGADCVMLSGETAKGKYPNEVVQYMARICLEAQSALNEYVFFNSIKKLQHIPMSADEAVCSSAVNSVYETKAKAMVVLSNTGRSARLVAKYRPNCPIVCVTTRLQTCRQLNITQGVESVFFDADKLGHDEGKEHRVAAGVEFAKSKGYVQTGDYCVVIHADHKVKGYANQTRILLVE

Activity change, negative = inhibition, inactive:
COc1ccc(NS(=O)(=O)c2ccc3c(c2)CCC(=O)N3)cc1 8.64%, CC(=O)Nc1ccccc1OC1=N[S+](=O)([O-])c2ccccc21 -3%, Cc1ccc(NS(=O)(=O)c2cc3c(cc2N2CCCCC2)NC(=O)CC3)cc1C 10.8%, Cc1ccccc1Nc1c(-c2ccc(Cl)s2)nc2ccccn12 11.9%, Cc1ccccc1N(C)C1=N[S+](=O)([O-])c2ccccc21 2.85%, O=C1c2ccccc2C(=O)N1Cc1ccncc1 -15.4%, CC(=O)Nc1ccc(S(=O)(=O)Nc2ccc(C)c(C)c2)cc1 -4.95%, O=C1CCc2cc(S(=O)(=O)Nc3ccc(-c4ccccc4)cc3)ccc2N1 -3.23%, Cc1ccc2nc(-c3ccc(C)o3)c(Nc3ccc(F)cc3)n2c1 -21.2%, Cc1ccccc1Nc1c(-c2ccccc2)nc2cccc(C)n12 8.08%, Cc1ccc(NS(=O)(=O)c2ccc3c(c2)CCCC(=O)N3)cc1C 13.9%, COc1ccc(N2C(=O)c3ccccc3C2=O)cc1 4.39%, Cc1ccc2nc(-c3cccs3)c(Nc3ccccc3)n2c1 -3.68%, O=C1c2ccccc2C(=O)N1c1ccccn1 23.6%, O=C1c2ccccc2C(=O)N1Cc1ccccc1 7.51%, Cc1ccc(-c2nc3cccc(C)n3c2Nc2ccc(F)cc2)o1 7.79%, Cc1ccc(NS(=O)(=O)c2ccc3c(c2)CCN(C(=O)C(F)(F)F)C3)cc1C 9.77%, COC(=O)c1ccccc1S(=O)(=O)Nc1cc(=O)c2ccccc2[nH]1 0.72%, CNc1cccc(S(=O)(=O)N2CCN(S(=O)(=O)c3ccc4c(c3)OCCO4)CC2)c1 -4.57%, COc1cc(N2C(=O)c3ccccc3C2=O)c2ncccc2c1 14%, O=C1CCc2cc(S(=O)(=O)Nc3cccc(F)c3)ccc2N1 10.2%, O=C1CCc2cc(S(=O)(=O)Nc3cccc(-c4ccccc4)c3)ccc2N1 15%

Potency, active:
O=C1c2ccccc2C(=O)N1c1cc(=O)c2ccccc2[nH]1 3.26 µM, O=S1(=O)N=C(Oc2cccc(-c3ccccc3)c2)c2ccccc21 3.26 µM, O=S1(=O)N=C(Oc2ccc3ccccc3c2)c2ccccc21 4.11 µM, Cc1ccc(C)c(SC2=NS(=O)(=O)c3ccccc32)c1 4.11 µM, N#Cc1ccccc1OC1=NS(=O)(=O)c2ccccc21 5.8 µM, CC(=O)Nc1cccc(OC2=NS(=O)(=O)c3ccccc32)c1 2.06 µM, O=S1(=O)N=C(Oc2ccccc2-c2ccccc2)c2ccccc21 3.66 µM, O=S1(=O)N=C(Sc2cc(C(F)(F)F)cc(C(F)(F)F)c2)c2ccccc21 2.91 µM
